# From publication PMC4336329 (PLoS ONE, 2015)
# The whole screen tested about 310,000 compounds, of which about 14,000 (4.5%) showed an effect of 50% or more. The effect is printed as a negative number. What follows is part of a selection rich in strong results, with near analogues and random picks from the rest.
# Target: human ether-à-go-go-related gene (hERG) potassium channel (human, UniProt Q12809)
# Experiment: primary screen, population patch clamp on CHO cells stably expressing hERG; higher = less effect of the substance
# 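Further: peak tail current of the secondary pulse compared with the same well before compound.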
# Sequence of human ether-à-go-go-related gene (hERG) potassium channel (Q12809 whole entry, looked up): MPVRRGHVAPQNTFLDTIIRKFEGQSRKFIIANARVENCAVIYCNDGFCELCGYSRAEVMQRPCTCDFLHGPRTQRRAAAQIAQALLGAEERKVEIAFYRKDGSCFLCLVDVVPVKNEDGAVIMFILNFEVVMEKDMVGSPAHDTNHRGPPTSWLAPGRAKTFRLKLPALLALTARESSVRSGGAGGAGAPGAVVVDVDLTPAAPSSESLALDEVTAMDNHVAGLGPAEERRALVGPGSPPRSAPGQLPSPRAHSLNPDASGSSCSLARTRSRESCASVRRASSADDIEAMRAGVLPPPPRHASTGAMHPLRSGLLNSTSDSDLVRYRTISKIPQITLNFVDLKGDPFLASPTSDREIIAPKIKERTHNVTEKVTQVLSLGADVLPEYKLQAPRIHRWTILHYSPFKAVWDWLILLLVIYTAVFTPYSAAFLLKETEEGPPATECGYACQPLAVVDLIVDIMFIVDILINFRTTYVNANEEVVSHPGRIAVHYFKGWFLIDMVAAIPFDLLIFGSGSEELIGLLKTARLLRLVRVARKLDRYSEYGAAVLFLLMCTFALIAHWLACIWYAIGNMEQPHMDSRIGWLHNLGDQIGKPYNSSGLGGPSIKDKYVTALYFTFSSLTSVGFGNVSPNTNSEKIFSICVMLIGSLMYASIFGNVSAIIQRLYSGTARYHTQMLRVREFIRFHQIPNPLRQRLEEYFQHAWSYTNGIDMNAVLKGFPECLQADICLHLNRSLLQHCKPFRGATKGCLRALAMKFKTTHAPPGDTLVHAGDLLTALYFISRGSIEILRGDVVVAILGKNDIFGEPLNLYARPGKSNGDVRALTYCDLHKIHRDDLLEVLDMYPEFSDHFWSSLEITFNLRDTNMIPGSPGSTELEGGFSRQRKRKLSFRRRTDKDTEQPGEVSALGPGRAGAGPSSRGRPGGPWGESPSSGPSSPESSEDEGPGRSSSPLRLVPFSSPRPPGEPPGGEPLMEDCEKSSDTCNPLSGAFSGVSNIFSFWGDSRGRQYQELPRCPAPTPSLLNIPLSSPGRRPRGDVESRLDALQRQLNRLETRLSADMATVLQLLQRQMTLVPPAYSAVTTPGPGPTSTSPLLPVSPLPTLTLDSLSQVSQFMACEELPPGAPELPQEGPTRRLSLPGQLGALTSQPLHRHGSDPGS
row,SMILES,"hERG current change (%, negative = inhibition) at 10uM [%]"
1,COc1cccc(CNC(=O)CCC2CCCN(Cc3ccc(OC(F)F)cc3)C2)c1 (stereo not shown),-76.6
2,CCN(c1ccccc1C)S(=O)(=O)c1cc2c3c(c1)CCC(=O)N3CCC2,-11.2
3,Cc1cc(N2CCN(C)CC2)nc2ccc(NC(=S)NCCC(C)C)cc12,-51.2
4,S=c1nc(-c2ccccc2)n(CCN2CCOCC2)c2c1CCCC2,-13.4
5,CCc1c(C)c(C#N)c2nc3ccccc3n2c1Nc1c(C)n(C)n(-c2ccccc2)c1=O,-5.49
6,CC(=O)c1cc(C#N)c(Oc2cc(C)cc(C)c2)nc1C,-4.94
7,CCCSc1nc(C)c2cc(C)cc(C)c2n1,10.9
8,CCN(CC)CCNC(=O)c1cc(-c2cccnc2)nc2ccc(S(=O)(=O)N3CCC(C)CC3)cc12,-65.1
9,COc1nccnc1NS(=O)(=O)c1ccc(NCc2ccccc2O)cc1,7.4
10,Cc1ccc(CS(=O)Cc2ccc(C(=O)N3CCN(c4ccccn4)CC3)o2)cc1 (stereo not shown),-10.1
11,COc1ccc(C(=O)N(CCc2ccccc2)Cc2cccs2)c(OC)c1,-15.9
12,CCCn1c(SCCC(=O)O)nc2ccccc21,8.62
13,O=C(Nc1ccc(C(F)(F)F)cc1)C1CCCN1S(=O)(=O)c1cccc2cccnc12 (stereo not shown),-51.9
14,CCC(C)c1ccccc1NC(=O)C(C)N(C)Cc1cccc(OC)c1.O=C(O)C(=O)O (stereo not shown),11.8
15,O=[N+]([O-])c1cc([N+](=O)[O-])c(Oc2c(F)ccc(F)c2F)cc1NN1CCCCC1,19.8
16,CC(C)(C)NCCOCCOc1ccc(Cl)cc1C(C)(C)C.O=C(O)C(=O)O,0.207
17,N#CCCn1cc(C(=O)Nc2ccc(C(=O)O)cc2)c(-c2cccs2)n1,21
18,O=C(Nc1cccc(S(=O)(=O)N2CCCCC2)c1)c1ccc2c(=O)n3c(nc2c1)CCCCC3,-64.5
19,O=C(NCCc1ccccc1)c1cccc(S(=O)(=O)N2CCCCC2)c1,5.18
20,CC(C)c1ccc(S(=O)(=O)N2CCN(C(=O)n3ccnc3)CC2)cc1,-35.8
21,COc1cc2nc(/C=C/c3cc(OC)c(OC)c(OC)c3)sc2cc1SC,5.92
22,COc1ccccc1-c1ccc(SCc2cccc(C)c2)nn1,-26.6
23,C#Cc1ccc([C@H]2C=C(C(=O)O)O[C@@H](OCc3ccc(CO)cc3)C2)cc1,9.26
24,COC(=O)c1c(NC(=O)c2ccccc2)sc2c1CC(C)(C)NC2(C)C,-5

row,SMILES,"hERG current change (%, negative = inhibition) at 10uM [%]"
1,COc1ccccc1OCCCn1cc(C(=O)C2CC2)c2ccccc21,-2.64
2,COc1ccc(C(=O)NNC(=O)CNC(=O)C2CCCCC2)cc1,14
3,O=C(Cc1cccs1)N1CCN(c2ccc([N+](=O)[O-])cc2)CC1,-66.1
4,O=S(=O)(c1ccc(OCC(O)CN2CCc3ccccc3C2)cc1)N1CCOCC1 (stereo not shown),-4.43
5,CCN(CC)S(=O)(=O)c1cc(OC)c(C)cc1C,-5.58
6,Cl.O=C(CN1CCCC1)NCc1ccccc1,15.6
7,Cc1cc(N2CCCC2=O)ccc1S(=O)(=O)Nc1c(C)nn(C)c1C,12.3
8,CCOC(=O)c1c(C)n(-c2ccccc2)c2ccc(O)cc12,13.8
9,COc1ccc(-c2c(S(=O)(=O)c3ccccc3)cnn2-c2ccccc2)cc1,-2.43
10,COc1ccc2c(c1)CCc1c(C(=O)NCCCn3ccnc3)noc1-2,-50.2
11,COc1ccc(C2c3c(oc4ccccc4c3=O)C(=O)N2CCCN2CCOCC2)cc1 (stereo not shown),-7.15
12,Cc1cc(NC(=O)CCN2CCN(CCO)CC2)ccc1Br.Cl,-4.69
13,CC1=C(C(=O)OC2CCC(C)CC2)C(c2ccc(O)c([N+](=O)[O-])c2)NC(=O)N1 (stereo not shown),-0.635
14,Cc1ccccc1CCNC(=O)C1CCCN(c2cnccn2)C1 (stereo not shown),-0.76
15,COC(=O)C1=C(C)N(c2cccc3ccccc23)C(=O)C1,-6.64
16,Cc1occc1-c1nnc(SCC(=O)Nc2ccccc2)n1C,9.72
17,CC(c1ccco1)N(C(=O)c1ccccc1NS(=O)(=O)c1ccc(Cl)c([N+](=O)[O-])c1)c1ccccn1 (stereo not shown),-6.14
18,COCCNC(=O)Cn1cc(C(=O)c2ccccc2F)c2ccccc21,12.5
19,CC(Sc1ncnc2ccccc12)C(=O)Nc1ccc2c(c1)OCCO2 (stereo not shown),5.25
20,O=C(COC(=O)CCc1ccc(S(=O)(=O)N2CCOCC2)cc1)Nc1cccc(Cl)c1,-30.3
21,CCN(CC(=O)NCc1ccc(Cl)cc1)C(=O)c1cc2ccccc2o1,-32.2
22,CC1CCN(C(=O)CN2C(=O)c3cccc4cccc(c34)C2=O)CC1,2.37
23,COc1ccc(-c2oc3ccccc3c(=O)c2OC(C)=O)cc1,-11.3
24,COc1ccc(-c2nn(-c3ccccc3)cc2N)cc1,-3.82

row,SMILES,"hERG current change (%, negative = inhibition) at 10uM [%]"
1,CC(C)OCCCn1c(=NC(=O)c2cccs2)c(C#N)cc2c(=O)n3ccccc3nc21,-77.6
2,COc1ccc(CNc2nc3ccccc3n2C)c(O)c1,1.38
3,CCOC(=O)c1oc2ccccc2c1NC(=O)COc1ccc(F)cc1,14
4,COc1ccc(CN2CCC(N(CCc3ccccc3)Cc3ccccc3)CC2)c(OC)c1.O=C(O)C(=O)O,-74.5
5,CCS(=O)(=O)N1CCN(c2ccnc3cc(Cl)ccc23)CC1,-73.2
6,O=C(c1noc2c1CCCC2)N1CCc2c([nH]c3ccccc23)C1c1ccccn1 (stereo not shown),-7.65
7,Cc1occc1-c1nnc(SCC(N)=O)n1Cc1ccccc1,3.5
8,CCc1nc(SCc2cccnc2)c2c(=O)n(C)c(=O)n(C)c2n1,-10.7
9,CCN(CC)CCOc1ncnc2c1oc1ccccc12,-39.1
10,CC(C)(C)C(=O)NC1CCN(C(=O)N2CCCC2)CC1,10.2
11,Cn1cnc2c(oc3ccccc32)c1=O,9.26
12,Cc1ccc(CNC(=O)c2ccc3c(=O)n(CC4CCCO4)c(=S)[nH]c3c2)cc1 (stereo not shown),-9.6
13,CCOc1ccc(C(=O)N2CCCC(c3nc(-c4ccc(C)o4)no3)C2)cc1 (stereo not shown),-60.2
14,Cc1ccc(-c2nc(NCCCO)c3ccccc3n2)cc1,-41.2
15,O=C(c1ccco1)N1CCN(Cc2nnc(-c3cccc(Cl)c3)o2)CC1,-45.9
16,CCOc1cccc(CN2CCCC(C(=O)c3cccc(C(F)(F)F)c3)C2)c1O (stereo not shown),-67.9
17,CCN(CC)S(=O)(=O)c1ccc(C)c(NC(=O)CNCc2ccccc2OC)c1.O=C(O)C(=O)O,-37.7
18,COc1ccc(Cn2c(=O)[nH]c3cc(C(=O)N4CCN(c5ccc(OC)cc5)CC4)ccc3c2=O)cc1,10.1
19,COc1ccc(NC(=O)C2CCN(C(=O)c3ccc(OC)cc3)CC2)cc1,-72.2
20,CCN1/C(=C/C=C/C=C/c2sc3ccccc3[n+]2CC)Sc2ccccc21.[I-],-78.9
21,O=C(Cc1cccs1)N1CCC(c2nc3c(nnn3Cc3ccc(F)cc3)c(=O)[nH]2)CC1,-38.9
22,COCCSc1ccccc1C(=O)NCc1cccnc1,18.7
23,C/C(=N\NC(=O)c1cc2ccccc2cc1O)c1ccccn1,-3.94
24,Cc1ccc2c(c1)C(O)(CC(=O)c1ccc(C)s1)C(=O)N2 (stereo not shown),21.4

row,SMILES,"hERG current change (%, negative = inhibition) at 10uM [%]"
1,Cc1ccc(CNC(=O)c2ccccc2N)cc1,5.16
2,CCOC(=O)C1(CCOc2ccccc2)CCN(Cc2cccc(OC)c2O)CC1,-70.5
3,COc1ccc(C(=O)NC2CC2)cc1OC1CCN(Cc2ccccc2F)CC1,-78
4,O=S(=O)(Nc1cccc(-c2ccc(N3CCOCC3)nn2)c1)c1cc(Cl)ccc1Cl,-26.8
5,Cc1ccc(NC2=NCCCS2)c(C)c1C,-11.5
6,CCOC(=O)C1=C(C)NC(=O)C(C(N)=O)C12CCCCC2 (stereo not shown),12.4
7,COc1ccc(/C=N/Nc2ccc(C(F)(F)F)cc2[N+](=O)[O-])cc1,5.35
8,O=C(Nc1ccc2nn(-c3ccccc3)nc2c1)c1ccc(Br)o1,7.88
9,CCOC(=O)c1c(NC(=O)c2cccs2)sc(C)c1C,3.46
10,COc1ccccc1CNc1cc(CSc2ccc(Cl)cc2)nc(C)n1,-0.554
11,COC(=O)c1c(C)[nH]c(C(=O)CN(C)CC(=O)Nc2cccc(F)c2)c1C,-22.2
12,OCCC1CN(Cc2ccon2)CCN1Cc1ccc(F)c(F)c1 (stereo not shown),-13.9
13,O=C(CSc1nnc(-c2cccnc2)n1-c1ccccc1)NCc1ccc2c(c1)OCO2,-69
14,COc1cccc(OC)c1C(=O)N1CCN(c2ccccn2)CC1,11
15,CN(C)C(=O)c1cn(-c2ccccc2)nc1-c1cc2ccccc2o1,-10.3
16,N#C/C(=N\Nc1cccc(C(F)(F)F)c1)C(=O)c1ccsc1,11.3
17,CC(=O)SC(C)CC(=O)Nc1ccccc1 (stereo not shown),7.33
18,O=C(c1cnn2c(C(F)F)cc(-c3ccccc3)nc12)N1CCCc2ccccc21,-3.45
19,CCc1ccc(-c2cc(C)no2)cc1S(=O)(=O)Nc1cc(C)on1,10.3
20,CCN(CC)CCn1c2c(c(SCC(=O)Nc3ccc(F)c(F)c3)nc1=O)CCC2,-70.5
21,N#CCCn1cc(C(=O)Nc2ccc([N+](=O)[O-])cc2)c(-c2cccs2)n1,-59.7
22,CCOc1ccccc1N1CCN(C(=O)CCCN2C(=O)c3cccc4cccc(c34)C2=O)CC1,-8.72
